Shown are actives, neighbours in structure and some others; about 3.2% of the full set was active somewhere.
HEK293 cAMP cs: raises cAMP in parental HEK293 cells, TSHR agonist counter-screen | parental HEK293 CNG cAMP sensor, membrane potential fluorescence | Potency, µM (highest dose often 57.1 µM), usual class: activators | 73,000 tested, 2.5% active; note: nearly all actives have a fitted effect of over 55% in size
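Parental HEK 293 cells stably expressing a modified CNG channel (no TSHR) report cAMP rise as membrane depolarization. Membrane potential dye with 100 uM RO 20-1724 was loaded for 60 min at room temperature, then compound added for 30 min; fluorescence read at 590 nm.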
TSHR agonist: activates the human thyroid stimulating hormone receptor. P16473. HEK293-CNG-TSHR cells (CNG channel as cAMP sensor), membrane potential dye, cAMP. Potency, µM (highest dose often 57.1 µM), most hits filed as activators. 73,000 tested, 0.48% active; active = well fitted activation curve with a large enough effect in the main read-out, with a control signal flat, not every such curve was filed as active; inconclusive = small, poorly fitted or top-dose-only effect, or a change in a side signal; inactive = no such curve, though single readings can be large or run the other way; reference of the percent scale not stated here;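 note: the control signal comes from parental cells without the receptor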
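HEK 293 cells stably expressing TSHR and a cAMP-gated CNG channel; parental CNG-only cells as counterscreen. Cells preloaded 60 min with membrane potential dye plus 100 uM RO 20-1724, then compound 30 min; fluorescence read at 590 nm.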
DNA Pol III inh: blocks replication by bacterial DNA polymerase III holoenzyme; reconstituted DNA polymerase III holoenzyme replication, biochemical; Potency, µM (highest dose often 57.1 µM); 71,000 tested, 0.25% active
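Reconstituted *E. coli* holoenzyme (0.35 nM Pol III, 1 nM beta, 154 nM SSB, 2 nM primase) was preincubated with compound for 15 min at RT. Synthesis on 1.4 nM ssM13Gori ran 35 min, then was stopped with PicoGreen/EDTA and read as dsDNA fluorescence.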
TsaE inh: inhibitors of E. coli YjeE (TsaE) | purified YjeE enzyme, qHTS inhibition assay | AID 605 | Potency, µM | 71,000 tested, 0.05% active
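Fluorescence polarization of a BODIPY Texas Red–ADP probe (2 uM) bound to purified YjeE (10 uM) was read after 15 min room-temperature incubation with compounds. Loss of polarization marks inhibitors; ADP serves as titrated control.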
BRCT PPI green: inhibitors of human BRCA1 BRCT-phosphoprotein interaction (green fluorophore); P38398; BRCA1 BRCT-phosphopeptide binding, green fluorescence polarization; Potency, µM (doses to about 76.9 µM), most hits filed as inhibitors; 75,000 tested, 0.05% active; AID 875
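Compounds were incubated for 12 min at room temperature with a complex of 100 nM fluorescein-tagged pBACH1 decapeptide and 250 nM His-tagged BRCT protein. Buffer was phosphate pH 7.3 with EDTA, DTT and Tween 20. Disruption of binding lowers the polarization signal.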
BRCT inh red: disrupts BRCA1 BRCT binding to phosphoprotein, red fluorophore readout; P38398; BRCT-phosphopeptide binding, red fluorescence polarization; Potency, µM (top dose mostly 76.9 µM), actives largely listed as inhibitors; 75,000 tested, 0.03% active; AID 892
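Rhodamine-labelled pBACH1 10-mer (100 nM) bound to BRCT domain (100 nM) at pH 7.3; compounds incubated 12 min room temperature, polarization read. Free peptide defines full inhibition; unlabelled decapeptide titrated as control.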
Numbers stand for hits; n = inactive; u = inconclusive; x = not tested or not shown; [ ] = dose if it differs, or a comment. Unless noted, calls come from the whole dose curve; as a rule, active = well fitted curve in the direction sought with a large enough effect; inconclusive = small, poorly fitted or top-dose-only effect, or another doubt; inactive = no such curve, though single readings can be large; an effect the other way counts as inactive or inconclusive.

SMILES	HEK293 cAMP cs	TSHR agonist	DNA Pol III inh	TsaE inh	BRCT PPI green	BRCT inh red
COCCNC(=O)[C@H](C)[C@@H]1C[C@@]1(C)[C@@H](NC(=O)OCc1ccccc1)c1ccccc1	n	n	n	n	n	n
Cc1ccc2oc(=O)n(Cc3ccccc3OC(C)C)c2c1	25.1µM	u	n	n	n	n
COc1cc(-c2nnc(COC(=O)CSc3cc(C)c4ccccc4n3)o2)cc(OC)c1OC	n	n	n	n	n	n
COc1cccc(-c2nc(CS(=O)(=O)CC(=O)NCc3ccccc3)c(C)o2)c1	u	u	n	n	n	n
O=C(Nc1ccccc1C(F)(F)F)N1CCCCCC1	n	n	n	n	n	n
O=c1[nH]c(C(F)(F)F)nc2c1nnn2Cc1ccccc1F	25.1µM	u	n	n	n	n
COC(=O)[C@@]1(Cc2ccc(F)cc2)[C@H]2c3cc(C(=O)N4CCCC4)n(Cc4cc(F)cc5c4OCOC5)c3C[C@H]2CN1C(=O)c1ccccc1	u	u	n	n	n	n
Clc1ccc(OCc2nn3c(-c4ccncc4)nnc3s2)cc1	32µM	u	n	n	n	n
O=C(NCc1ccc2c(c1)OCO2)c1ccc(COc2cccc(Cl)c2)o1	20µM	u	n	n	n	n
Cc1ccc2nc(NC3=NCN(Cc4cccnc4)CN3)nc(C)c2c1	n	n	n	n	n	n
CCCCn1c(CN(C)Cc2ccccc2)nc2c1c(=O)n(C)c(=O)n2C	16µM	u	n	n	n	n
Fc1ccc(-c2nn3c(C4COc5ccccc5O4)nnc3s2)cc1 (configuration not stated)	u	u	n	n	n	n
O=C(COc1ccc(Cl)cc1)Nc1nc(-c2cccs2)cs1	25.1µM	u	n	n	n	n
Cc1cccc(C2CC(c3ccccc3)Nc3ncnn32)c1 (configuration not stated)	n	n	n	n	n	n
Fc1ccc(C(c2nnnn2Cc2ccccc2)N2CCSCC2)cc1 (configuration not stated)	13µM	u	n	n	n	n
COc1ccccc1NC(=O)c1c(NC(=O)c2ccco2)sc2c1CCC2	n	n	n	n	n	n
O=C(NC1c2ccccc2-c2ccccc21)N1CCCCC1	3.16µM	u	n[11.4 µM]	n	n	n
O=C(Nc1ccc(N2CCOCC2)c(Cl)c1)C1CCCCC1	25µM	u	n	n	n	n
CCn1c(=S)sc2c(=O)n(-c3ccccc3)c(SC)nc21	25.1µM	u	n	n	n	n
CC(C)N(C(=O)CSc1nc2c([nH]1)c(=O)n(C)c(=O)n2C)c1ccccc1	n	n	n	n	n	n
O=C(NC1CCCCCC1)c1cc(S(=O)(=O)N2CCOCC2)ccc1N1CCCCC1	25µM	u	n	n	n	n
O=c1cc(-c2ccc(O)c(O)c2)oc2cc(O[C@@H]3O[C@@H](CO)[C@@H](O)[C@@H](O)[C@H]3O)cc(O)c12	n	n	1µM	n	x	x
O=C(CN(Cc1ccco1)C(=O)CNS(=O)(=O)c1ccccc1)NCc1ccccc1	n	20µM	n	n	n	n
COc1ccccc1N(CCC#N)C(=O)CSc1ccc2c(c1)OCCO2	n	25µM	n	n	n	n
Cc1ccc(C)c(-n2c(SCC(=O)Nc3nonc3C)nnc2-c2ccoc2C)c1	25.1µM	u	n	n	n	n
SMILES	HEK293 cAMP cs	TSHR agonist	DNA Pol III inh	TsaE inh	BRCT PPI green	BRCT inh red
Cc1cccn2c(=O)c(/C=N/O)c(N3CCCCC3)nc12	16µM	u	n	n	n	n
CC(C)CCNC(=O)CN(Cc1ccc2c(c1)OCO2)C(=O)CCC(=O)Nc1ccccn1	n	n	n	n	n	n
CCCCn1c(=O)[nH]c(=O)c2c1nc(-c1ccncc1)n2CCOC	n	n[11.4 µM]	n	n	n	n
CCOc1ccc(OCc2ccc(C(=O)O)o2)cc1	n	n	n	n	n	n
Cc1ccc(-c2nc3nc4ccccc4nc3n2Cc2ccco2)cc1	25.1µM	u	n	n	n	n
Cc1ccc(N2CC(C(=O)Nc3cccnc3)CC2=O)cc1 (configuration not stated)	n	n	n	n	n	n
CCCCC[C@H](O)/C=C/[C@H]1[C@H](O)CC(=O)[C@@H]1C/C=C\CCCC(=O)O	0.01µM	u	x	x	n	n
O=c1n(Cc2ccccc2Cl)c2sc3c(c2c2ncnn12)CCCC3	n	20µM	n	n	n	n
CCN(CC)C(=O)Sc1cccc2cccnc12	n	n	n	n	n	n
O=C(Cn1c(=O)n2ncnc2c2c3c(sc21)CCCC3)c1ccccc1	25µM	u	n	n	n	n
C1CCC(N=C(NC23CC4CC(CC(C4)C2)C3)N2CCOCC2)CC1	25µM	u	n	n	n	n
COc1ccc(-c2noc(CSc3nc4ccccc4c(=O)n3-c3ccccc3)n2)cc1OC	n	n	n	n	n	n
N=C(C[C@@H](O)COc1ccccc1-c1ccccc1)N1CCCCC1	32µM	u	n	n	n	n
CCOc1ccc(-c2nn3c(-c4ccc(F)cc4)nnc3s2)cc1	n	x	n	n	n	n
CCc1cc2cc(C(=O)N3CCN(Cc4ccccc4)CC3)sc2s1	32µM	u	n	n	n	n
CC1(C)Cc2ccccc2-c2nnc(SCc3ccc(C#N)cc3)n21	25µM	u	n	n	n	n
COc1ccc(-n2c(COc3ccccc3)nnc2SCc2ccc(C#N)cc2)cc1	n	n	n	n	n	n
O=C1c2ccccc2S(=O)(=O)N1CC1CC(c2ccccc2)=NO1 (configuration not stated)	n	n	n	n	n	n
CCc1nc(N2CCCC(C)C2)c2oc3ccccc3c2n1 (configuration not stated)	16µM	u	n	n	n	n
O=C(Nc1ccccn1)c1cccc(S(=O)(=O)N2CCOCC2)c1	n	n	n	n	n	n
COC(=O)[C@@]1(Cc2ccc(F)cc2)[C@H]2c3cc(C(=O)N(C)C)n(Cc4ccc(S(C)(=O)=O)cc4)c3C[C@H]2CN1C(=O)c1ccccc1	u	u	n	n	n	n
CS(=O)(=O)Nc1cccc(-c2nc(Nc3ccc(F)cc3)c3ccccc3n2)c1	n	25µM	n	n	n	n
CCOC(=O)c1ccccc1NC(=O)CSc1ncc(C(=O)OCC)c(N)n1	20µM	u	n	n	n	n
CCOc1ccccc1-n1c(SCC(N)=O)nnc1-c1ccccc1	n	n	n	n	n	n
N#Cc1c(NC(=O)CSC2=NCCS2)sc2c1CCCC2	u	u	n	n	n	n

Screening results as filed in PubChem.
